Measured values taken from the supplement of paper PMC11732987, “Enantioselective OTUD7B fragment discovery through chemoproteomics screening and high-throughput optimisation” (Communications Chemistry, 2025).

What was measured:
Experiment in all cases: log2 ratio of Biotin-Ahx-Ub-VS probe labelling (fragment/DMSO); higher = less target engagement (more negative = stronger competition), active = hit call of the paper (q ≤ 0.05, log2 ratio ≤ -1)
Conditions in all cases: compound concentration: 200 uM; treatment time: 3 h
[1] = biological target: T1, USP42 (UniProt Q9H9J4)
T1 sequence (whole entry): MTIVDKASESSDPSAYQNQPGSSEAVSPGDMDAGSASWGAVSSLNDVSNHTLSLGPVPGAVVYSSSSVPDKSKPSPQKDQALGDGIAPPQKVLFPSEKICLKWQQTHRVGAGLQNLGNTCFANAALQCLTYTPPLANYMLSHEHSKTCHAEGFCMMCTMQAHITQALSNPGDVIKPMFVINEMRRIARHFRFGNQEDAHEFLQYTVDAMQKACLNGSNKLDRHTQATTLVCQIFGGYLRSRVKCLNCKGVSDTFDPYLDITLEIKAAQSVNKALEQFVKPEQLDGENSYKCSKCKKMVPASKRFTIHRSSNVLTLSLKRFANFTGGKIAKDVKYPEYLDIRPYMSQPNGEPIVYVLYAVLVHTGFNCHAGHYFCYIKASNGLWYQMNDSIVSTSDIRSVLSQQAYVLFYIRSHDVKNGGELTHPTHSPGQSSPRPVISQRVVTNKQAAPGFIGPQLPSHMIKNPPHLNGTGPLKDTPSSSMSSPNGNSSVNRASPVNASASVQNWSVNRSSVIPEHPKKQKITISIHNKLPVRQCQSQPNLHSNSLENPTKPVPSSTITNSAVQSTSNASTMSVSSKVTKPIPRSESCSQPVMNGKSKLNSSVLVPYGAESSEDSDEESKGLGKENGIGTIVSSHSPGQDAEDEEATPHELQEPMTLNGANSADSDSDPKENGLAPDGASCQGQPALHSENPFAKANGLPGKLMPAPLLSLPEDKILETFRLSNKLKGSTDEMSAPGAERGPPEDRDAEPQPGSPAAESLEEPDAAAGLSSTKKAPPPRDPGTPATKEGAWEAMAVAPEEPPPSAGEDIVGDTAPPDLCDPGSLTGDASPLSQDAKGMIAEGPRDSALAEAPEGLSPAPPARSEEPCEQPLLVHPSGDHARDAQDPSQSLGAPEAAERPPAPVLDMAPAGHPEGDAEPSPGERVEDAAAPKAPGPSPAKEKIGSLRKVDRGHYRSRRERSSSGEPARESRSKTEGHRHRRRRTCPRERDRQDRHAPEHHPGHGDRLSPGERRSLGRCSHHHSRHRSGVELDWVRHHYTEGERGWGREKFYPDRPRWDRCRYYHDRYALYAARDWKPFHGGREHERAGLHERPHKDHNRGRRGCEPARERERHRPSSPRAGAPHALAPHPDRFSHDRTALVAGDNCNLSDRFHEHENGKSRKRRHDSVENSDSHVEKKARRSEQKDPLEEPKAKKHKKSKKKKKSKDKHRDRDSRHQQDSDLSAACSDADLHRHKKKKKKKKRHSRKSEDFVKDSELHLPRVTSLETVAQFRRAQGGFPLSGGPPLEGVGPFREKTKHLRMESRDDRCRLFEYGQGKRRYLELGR
In short: (§1)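 Labelled DUBs were enriched with NeutrAvidin, digested with LysC and trypsin, and run by diaPASEF LC-MS/MS. The labelling used Biotin-Ahx-Ub-VS at 0.5 µM final for 1 h on HEK293T lysate (495 µg per sample) previously treated in triplicate with fragment at 200 µM or vehicle for 3 h. Values are average log2 fragment/vehicle ratios by unpaired t-test on global-median-normalised Spectronaut quantities of proteins with ≥2 unique peptides.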

[2] = biological target: USP46 (UniProt P62068)
In short: as §1

[3] = biological target: T2, USP47 (UniProt Q96K76)
T2 sequence (whole entry): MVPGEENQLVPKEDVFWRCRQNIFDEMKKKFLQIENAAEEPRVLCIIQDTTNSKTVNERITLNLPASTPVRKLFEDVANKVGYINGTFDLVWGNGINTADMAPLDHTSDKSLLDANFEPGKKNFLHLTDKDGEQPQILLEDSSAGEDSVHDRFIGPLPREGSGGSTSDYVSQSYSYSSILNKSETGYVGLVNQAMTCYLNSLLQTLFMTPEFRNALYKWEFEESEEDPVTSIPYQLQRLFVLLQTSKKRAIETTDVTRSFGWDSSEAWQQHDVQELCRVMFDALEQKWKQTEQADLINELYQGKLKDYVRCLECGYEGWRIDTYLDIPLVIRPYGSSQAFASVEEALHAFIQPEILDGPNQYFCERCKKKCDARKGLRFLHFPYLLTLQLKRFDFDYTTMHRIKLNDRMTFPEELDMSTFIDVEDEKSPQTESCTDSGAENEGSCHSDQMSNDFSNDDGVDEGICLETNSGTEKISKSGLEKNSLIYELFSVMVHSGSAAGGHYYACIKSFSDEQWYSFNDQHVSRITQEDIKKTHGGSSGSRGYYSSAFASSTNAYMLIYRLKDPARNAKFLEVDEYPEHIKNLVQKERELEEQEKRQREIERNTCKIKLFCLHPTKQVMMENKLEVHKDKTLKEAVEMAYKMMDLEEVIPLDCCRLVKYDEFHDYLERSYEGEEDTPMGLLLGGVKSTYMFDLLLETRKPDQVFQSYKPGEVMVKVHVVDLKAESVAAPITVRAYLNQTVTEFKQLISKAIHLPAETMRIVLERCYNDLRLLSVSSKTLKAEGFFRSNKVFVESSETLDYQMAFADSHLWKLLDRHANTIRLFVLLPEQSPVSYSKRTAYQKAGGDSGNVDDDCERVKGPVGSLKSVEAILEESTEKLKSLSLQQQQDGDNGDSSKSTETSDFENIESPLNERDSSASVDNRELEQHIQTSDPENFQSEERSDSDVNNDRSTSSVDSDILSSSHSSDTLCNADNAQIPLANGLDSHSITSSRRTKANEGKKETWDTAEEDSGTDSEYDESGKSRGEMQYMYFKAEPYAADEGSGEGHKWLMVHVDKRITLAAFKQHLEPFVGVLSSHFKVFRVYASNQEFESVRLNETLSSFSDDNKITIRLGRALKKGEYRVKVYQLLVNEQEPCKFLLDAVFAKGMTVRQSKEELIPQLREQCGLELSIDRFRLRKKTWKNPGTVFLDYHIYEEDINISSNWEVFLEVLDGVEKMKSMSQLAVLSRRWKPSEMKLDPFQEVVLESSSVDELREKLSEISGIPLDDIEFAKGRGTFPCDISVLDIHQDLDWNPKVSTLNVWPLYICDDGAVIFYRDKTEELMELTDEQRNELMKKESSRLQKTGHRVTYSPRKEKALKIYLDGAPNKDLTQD
In short: as §1

[4] = biological target: T3, USP48 (UniProt Q86UV5)
T3 sequence (whole entry): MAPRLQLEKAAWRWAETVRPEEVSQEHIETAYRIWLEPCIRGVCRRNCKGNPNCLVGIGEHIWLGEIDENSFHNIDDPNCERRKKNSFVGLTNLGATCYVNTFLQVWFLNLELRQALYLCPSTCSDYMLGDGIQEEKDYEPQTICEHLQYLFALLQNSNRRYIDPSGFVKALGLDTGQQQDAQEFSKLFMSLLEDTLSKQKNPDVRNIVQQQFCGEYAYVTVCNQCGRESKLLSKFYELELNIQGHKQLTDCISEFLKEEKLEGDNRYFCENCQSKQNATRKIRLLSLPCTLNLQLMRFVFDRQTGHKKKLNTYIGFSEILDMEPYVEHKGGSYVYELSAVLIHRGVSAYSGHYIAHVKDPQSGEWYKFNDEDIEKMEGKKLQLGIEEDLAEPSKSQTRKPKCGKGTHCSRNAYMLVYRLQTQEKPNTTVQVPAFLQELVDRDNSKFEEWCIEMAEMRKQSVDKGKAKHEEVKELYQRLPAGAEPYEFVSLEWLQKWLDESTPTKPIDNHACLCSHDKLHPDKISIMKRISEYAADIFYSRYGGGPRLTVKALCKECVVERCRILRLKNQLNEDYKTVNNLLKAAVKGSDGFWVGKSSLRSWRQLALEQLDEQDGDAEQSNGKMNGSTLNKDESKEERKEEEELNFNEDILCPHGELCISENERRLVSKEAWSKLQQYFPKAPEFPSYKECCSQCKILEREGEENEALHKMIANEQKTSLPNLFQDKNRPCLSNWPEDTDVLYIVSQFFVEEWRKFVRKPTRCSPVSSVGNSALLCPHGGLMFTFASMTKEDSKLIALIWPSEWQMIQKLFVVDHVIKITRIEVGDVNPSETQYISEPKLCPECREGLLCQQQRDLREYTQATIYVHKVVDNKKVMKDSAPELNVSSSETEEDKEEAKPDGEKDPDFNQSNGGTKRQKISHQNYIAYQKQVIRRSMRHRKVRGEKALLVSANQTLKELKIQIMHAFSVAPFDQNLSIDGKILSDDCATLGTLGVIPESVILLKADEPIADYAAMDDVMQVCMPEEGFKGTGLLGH
In short: as §1

[5] = biological target: T4, USP5 (UniProt P45974)
T4 sequence (whole entry): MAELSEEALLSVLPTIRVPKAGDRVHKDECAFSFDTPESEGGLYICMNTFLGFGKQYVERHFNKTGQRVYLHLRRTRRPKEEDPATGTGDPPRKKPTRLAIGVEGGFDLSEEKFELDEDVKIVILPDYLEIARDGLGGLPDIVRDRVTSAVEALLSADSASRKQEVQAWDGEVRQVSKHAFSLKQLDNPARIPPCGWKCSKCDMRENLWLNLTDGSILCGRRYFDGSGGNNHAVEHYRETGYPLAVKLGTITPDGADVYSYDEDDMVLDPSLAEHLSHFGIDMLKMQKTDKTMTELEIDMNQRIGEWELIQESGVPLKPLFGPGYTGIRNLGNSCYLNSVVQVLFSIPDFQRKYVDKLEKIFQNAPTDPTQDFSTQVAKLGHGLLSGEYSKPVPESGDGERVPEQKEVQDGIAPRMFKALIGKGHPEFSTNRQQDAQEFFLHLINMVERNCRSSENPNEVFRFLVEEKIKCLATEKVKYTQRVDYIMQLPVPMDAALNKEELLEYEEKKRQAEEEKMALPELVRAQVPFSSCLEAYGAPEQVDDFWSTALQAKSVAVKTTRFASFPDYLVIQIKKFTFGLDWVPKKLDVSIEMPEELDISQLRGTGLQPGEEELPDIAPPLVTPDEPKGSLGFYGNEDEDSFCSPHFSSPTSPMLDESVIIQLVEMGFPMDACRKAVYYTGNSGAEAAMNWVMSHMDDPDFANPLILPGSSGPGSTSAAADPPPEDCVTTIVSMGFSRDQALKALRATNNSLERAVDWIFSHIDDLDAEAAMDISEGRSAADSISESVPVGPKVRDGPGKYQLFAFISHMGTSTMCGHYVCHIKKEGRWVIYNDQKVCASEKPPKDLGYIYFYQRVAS
In short: as §1

[6] = biological target: USP54 (UniProt Q70EL1)
In short: as §1

[7] = biological target: USP7 (UniProt Q93009)
In short: as §1

[8] = biological target: T5, USP8 (UniProt P40818)
T5 sequence (whole entry): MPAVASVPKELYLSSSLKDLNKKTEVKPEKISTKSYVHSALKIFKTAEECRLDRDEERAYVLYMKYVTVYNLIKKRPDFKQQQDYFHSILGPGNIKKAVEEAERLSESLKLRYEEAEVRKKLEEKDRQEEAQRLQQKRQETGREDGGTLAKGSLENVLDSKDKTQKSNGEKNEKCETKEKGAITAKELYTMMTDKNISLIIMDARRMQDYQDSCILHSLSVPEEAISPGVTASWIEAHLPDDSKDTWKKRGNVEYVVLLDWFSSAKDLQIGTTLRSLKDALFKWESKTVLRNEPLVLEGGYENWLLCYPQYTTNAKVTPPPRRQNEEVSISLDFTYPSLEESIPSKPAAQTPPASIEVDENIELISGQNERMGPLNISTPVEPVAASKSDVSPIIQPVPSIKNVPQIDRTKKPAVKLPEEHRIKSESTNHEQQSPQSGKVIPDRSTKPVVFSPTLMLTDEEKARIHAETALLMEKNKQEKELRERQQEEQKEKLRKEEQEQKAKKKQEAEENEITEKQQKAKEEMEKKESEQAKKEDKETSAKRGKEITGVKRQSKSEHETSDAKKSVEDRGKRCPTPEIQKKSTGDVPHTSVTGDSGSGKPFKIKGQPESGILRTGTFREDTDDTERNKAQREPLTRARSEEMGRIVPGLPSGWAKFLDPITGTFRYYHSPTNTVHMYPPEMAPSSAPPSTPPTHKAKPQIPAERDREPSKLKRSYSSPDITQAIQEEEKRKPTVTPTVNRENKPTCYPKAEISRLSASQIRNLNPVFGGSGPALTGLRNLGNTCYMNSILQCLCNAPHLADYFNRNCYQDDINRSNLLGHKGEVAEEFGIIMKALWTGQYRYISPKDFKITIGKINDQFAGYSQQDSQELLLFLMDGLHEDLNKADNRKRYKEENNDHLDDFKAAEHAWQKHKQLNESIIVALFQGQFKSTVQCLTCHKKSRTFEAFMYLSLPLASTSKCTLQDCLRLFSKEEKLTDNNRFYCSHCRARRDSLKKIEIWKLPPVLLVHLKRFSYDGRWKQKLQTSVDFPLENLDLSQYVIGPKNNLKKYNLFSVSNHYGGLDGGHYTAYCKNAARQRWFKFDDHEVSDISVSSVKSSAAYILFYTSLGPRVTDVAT
In short: as §1

[9] = biological target: USP9X (UniProt Q93008)
In short: as §1

[10] = biological target: UniProt O00487
In short: as §1

Measured: log2 ratio of Biotin-Ahx-Ub-VS probe labelling

Sequence of UniProt O00487 (O00487 whole entry): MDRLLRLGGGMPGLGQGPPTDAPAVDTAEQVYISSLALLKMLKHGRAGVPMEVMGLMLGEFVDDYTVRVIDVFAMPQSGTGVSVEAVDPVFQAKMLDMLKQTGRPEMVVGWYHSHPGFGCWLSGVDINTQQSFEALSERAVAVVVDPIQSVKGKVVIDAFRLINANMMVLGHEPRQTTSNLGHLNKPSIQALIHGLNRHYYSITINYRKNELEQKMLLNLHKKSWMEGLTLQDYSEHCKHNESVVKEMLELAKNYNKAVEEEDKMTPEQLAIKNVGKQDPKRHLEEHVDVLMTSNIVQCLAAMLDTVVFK
Sequence of USP7 (Q93009 whole entry, looked up): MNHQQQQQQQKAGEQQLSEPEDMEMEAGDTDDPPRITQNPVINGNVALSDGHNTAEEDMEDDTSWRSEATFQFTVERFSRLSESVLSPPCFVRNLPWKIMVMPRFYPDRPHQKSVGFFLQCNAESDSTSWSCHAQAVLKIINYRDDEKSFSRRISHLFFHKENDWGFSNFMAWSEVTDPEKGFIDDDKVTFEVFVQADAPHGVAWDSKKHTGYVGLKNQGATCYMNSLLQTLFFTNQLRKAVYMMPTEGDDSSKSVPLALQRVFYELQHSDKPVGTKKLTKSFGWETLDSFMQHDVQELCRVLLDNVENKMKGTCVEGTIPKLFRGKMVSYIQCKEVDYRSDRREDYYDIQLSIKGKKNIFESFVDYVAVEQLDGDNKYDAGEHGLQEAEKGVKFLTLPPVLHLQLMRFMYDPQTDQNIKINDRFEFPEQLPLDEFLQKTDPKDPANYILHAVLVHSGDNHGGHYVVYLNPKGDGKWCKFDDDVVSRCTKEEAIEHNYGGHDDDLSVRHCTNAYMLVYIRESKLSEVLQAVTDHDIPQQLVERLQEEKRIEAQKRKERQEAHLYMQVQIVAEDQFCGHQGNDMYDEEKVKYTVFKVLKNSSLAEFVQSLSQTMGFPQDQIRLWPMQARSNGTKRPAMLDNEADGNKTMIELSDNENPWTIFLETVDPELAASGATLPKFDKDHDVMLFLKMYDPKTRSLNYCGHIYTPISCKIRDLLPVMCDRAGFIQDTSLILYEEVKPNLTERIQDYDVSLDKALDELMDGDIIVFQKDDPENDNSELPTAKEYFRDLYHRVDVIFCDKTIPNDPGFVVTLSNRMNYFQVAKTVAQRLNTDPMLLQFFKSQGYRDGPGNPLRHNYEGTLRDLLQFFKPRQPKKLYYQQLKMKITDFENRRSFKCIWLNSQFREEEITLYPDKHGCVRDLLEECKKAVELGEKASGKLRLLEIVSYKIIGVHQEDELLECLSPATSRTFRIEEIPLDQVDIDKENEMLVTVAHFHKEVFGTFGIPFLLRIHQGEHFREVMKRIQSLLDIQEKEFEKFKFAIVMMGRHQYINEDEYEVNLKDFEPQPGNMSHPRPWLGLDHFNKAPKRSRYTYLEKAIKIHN
Sequence of USP46 (P62068 whole entry): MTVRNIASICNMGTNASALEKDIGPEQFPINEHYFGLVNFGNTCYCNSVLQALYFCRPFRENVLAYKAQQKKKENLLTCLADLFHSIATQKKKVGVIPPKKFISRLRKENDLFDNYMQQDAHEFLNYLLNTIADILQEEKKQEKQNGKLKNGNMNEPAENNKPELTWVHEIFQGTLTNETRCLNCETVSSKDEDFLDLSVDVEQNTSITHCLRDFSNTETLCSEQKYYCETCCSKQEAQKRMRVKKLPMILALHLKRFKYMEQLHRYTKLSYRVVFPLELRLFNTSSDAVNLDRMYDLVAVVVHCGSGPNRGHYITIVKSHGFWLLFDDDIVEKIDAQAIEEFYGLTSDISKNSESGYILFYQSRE
Sequence of USP9X (Q93008 whole entry): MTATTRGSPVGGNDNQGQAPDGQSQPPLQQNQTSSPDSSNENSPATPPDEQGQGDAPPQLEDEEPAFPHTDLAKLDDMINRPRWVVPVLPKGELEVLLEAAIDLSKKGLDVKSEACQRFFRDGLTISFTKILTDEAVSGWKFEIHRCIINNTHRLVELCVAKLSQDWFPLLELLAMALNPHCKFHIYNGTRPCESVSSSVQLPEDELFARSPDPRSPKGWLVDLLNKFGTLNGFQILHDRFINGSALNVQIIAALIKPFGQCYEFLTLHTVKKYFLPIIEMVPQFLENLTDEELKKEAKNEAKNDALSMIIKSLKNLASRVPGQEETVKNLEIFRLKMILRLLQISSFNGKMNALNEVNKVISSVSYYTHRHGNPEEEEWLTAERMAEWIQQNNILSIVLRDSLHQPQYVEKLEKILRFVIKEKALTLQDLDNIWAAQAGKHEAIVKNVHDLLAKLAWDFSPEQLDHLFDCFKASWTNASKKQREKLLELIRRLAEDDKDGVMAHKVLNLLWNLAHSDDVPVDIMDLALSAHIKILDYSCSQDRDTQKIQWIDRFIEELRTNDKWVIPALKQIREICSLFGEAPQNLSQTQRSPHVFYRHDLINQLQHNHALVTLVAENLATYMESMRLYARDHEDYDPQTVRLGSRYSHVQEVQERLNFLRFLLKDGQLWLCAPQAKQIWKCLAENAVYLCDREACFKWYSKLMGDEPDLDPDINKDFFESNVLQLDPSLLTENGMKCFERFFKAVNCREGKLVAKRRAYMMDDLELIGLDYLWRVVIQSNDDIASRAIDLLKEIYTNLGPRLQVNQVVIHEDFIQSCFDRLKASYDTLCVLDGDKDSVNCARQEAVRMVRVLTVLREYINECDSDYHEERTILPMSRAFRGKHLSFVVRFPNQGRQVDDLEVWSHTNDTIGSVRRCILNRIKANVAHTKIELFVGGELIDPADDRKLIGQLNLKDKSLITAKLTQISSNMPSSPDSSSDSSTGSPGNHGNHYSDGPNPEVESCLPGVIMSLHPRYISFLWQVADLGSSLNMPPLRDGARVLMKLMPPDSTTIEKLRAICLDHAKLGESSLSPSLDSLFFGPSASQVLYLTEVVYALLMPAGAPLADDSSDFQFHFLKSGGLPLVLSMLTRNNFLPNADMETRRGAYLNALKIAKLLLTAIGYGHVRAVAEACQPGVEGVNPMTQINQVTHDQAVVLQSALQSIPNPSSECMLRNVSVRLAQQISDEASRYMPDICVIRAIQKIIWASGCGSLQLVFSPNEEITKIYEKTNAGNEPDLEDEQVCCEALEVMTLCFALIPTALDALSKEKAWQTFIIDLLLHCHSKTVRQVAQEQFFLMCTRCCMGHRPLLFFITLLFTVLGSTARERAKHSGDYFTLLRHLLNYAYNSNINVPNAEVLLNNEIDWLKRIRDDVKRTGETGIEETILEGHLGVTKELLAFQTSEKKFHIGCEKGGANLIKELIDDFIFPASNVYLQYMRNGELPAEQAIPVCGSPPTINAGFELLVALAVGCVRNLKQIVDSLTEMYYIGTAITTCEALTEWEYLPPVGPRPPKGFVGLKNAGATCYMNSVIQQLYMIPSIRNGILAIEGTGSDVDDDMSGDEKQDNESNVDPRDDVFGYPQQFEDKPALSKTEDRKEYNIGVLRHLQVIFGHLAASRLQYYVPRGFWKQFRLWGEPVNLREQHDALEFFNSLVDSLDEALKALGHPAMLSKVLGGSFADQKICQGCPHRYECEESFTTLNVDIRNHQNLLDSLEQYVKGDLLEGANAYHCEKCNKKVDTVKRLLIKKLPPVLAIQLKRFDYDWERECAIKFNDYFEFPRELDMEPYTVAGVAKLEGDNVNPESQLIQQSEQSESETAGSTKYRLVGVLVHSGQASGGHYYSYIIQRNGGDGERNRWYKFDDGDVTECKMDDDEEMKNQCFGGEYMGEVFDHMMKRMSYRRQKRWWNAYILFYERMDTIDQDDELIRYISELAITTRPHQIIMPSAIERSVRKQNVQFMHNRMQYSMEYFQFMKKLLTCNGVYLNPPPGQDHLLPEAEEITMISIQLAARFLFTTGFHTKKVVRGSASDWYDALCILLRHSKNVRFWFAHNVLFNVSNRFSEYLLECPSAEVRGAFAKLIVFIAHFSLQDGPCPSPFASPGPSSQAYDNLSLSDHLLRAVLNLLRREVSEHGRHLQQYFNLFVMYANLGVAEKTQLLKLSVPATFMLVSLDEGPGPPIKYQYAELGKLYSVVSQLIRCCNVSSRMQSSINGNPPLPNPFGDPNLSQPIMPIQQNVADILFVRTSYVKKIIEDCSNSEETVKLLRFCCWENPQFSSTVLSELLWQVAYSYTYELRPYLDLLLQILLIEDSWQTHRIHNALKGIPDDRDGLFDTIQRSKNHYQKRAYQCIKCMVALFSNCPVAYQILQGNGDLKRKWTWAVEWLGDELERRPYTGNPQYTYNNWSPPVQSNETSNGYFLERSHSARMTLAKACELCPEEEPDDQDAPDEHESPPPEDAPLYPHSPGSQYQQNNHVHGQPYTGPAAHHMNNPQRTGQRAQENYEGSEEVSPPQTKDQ

O=C(CCl)N1CCOC2(CCC2)C1
inactive: [1] 0.183 | [2] 0.171 | [3] -0.386 | [4] -0.474 | [5] 0.109 | [6] -0.395 | [7] 0.0903 | [8] -0.347 | [9] 0.105 | [10] -0.0639

O=C(CCl)N1CCCCCC1c1ncon1 (stereo not given)
inactive: [1] -0.342 | [2] 0.113 | [3] -0.552 | [4] -0.467 | [5] 0.214 | [6] 0.731 | [7] -0.491 | [8] -0.0227 | [9] -0.226 | [10] -0.0641
